Test results reported in PubChem BioAssay (NCI).
About 79,000 compounds went through this panel and 15% of them were active in at least one assay; those are over-represented in the sample as a whole. Calls of active or inactive are those of the source. Cut-off read from the data, not from the text of the source: active = growth inhibition above about 70%; inactive = the rest.

Test: NCI Yeast Anticancer Drug Screen. Data for the mgt1 strain (AID 153)
Conditions: S. cerevisiae mgt1 mutant growth inhibition, stronger effect = higher value
Procedure: Growth inhibition of yeast strains with defined genetic alterations is measured as a screen for potential anti-cancer activity. Selected strains with alterations in DNA damage repair or cell cycle control were exposed to compounds and growth inhibition was measured relative to vehicle treated controls. The strain used in this assay is mgt1

| SMILES | growth inhibition (at 1.2 µM) | growth inhibition (at 3.7 µM) | growth inhibition (at 11.0 µM) | growth inhibition (at 33.0 µM) | growth inhibition (at 100.0 µM) |
| --- | --- | --- | --- | --- | --- |
| Cc1ccc(NC(Nc2ccc(C)cc2C)=C(C(Cl)=C(Cl)Cl)[N+](=O)[O-])c(C)c1 | 0% (inactive) | 4% (inactive) | 21% (inactive) | 99% (active) | 95% (active) |
| COC(=O)c1cnc(Cl)c([N+](=O)[O-])c1 | 2% (inactive) | 23% (inactive) | 92% (active) | 99% (active) | 99% (active) |
| CCN(CC)CCNc1ccc2nc(C)n3c4ccc(O)cc4c(=O)c1c23 | 3% (inactive) | 0% (inactive) | 3% (inactive) | 1% (inactive) | 2% (inactive) |
| O=C(O)C1CCCCC1c1c2ccc(=O)cc-2oc2cc(O)ccc12 (stereo not given) | 15% (inactive) | 16% (inactive) | 21% (inactive) | 46% (inactive) | 95% (active) |
| NC(CS)C(=O)NCCNc1ccc(NCCNC(=O)C(N)CS)c2c1C(=O)c1c(O)ccc(O)c1C2=O (stereo not given) | 7% (inactive) | 18% (inactive) | 23% (inactive) | 86% (active) | 62% (inactive) |
| Cn1c(-c2ccc(/C=N\N3CCN(/N=C/c4ccc(-c5c[n+]6ccsc6n5C)cc4)CC3)cc2)c[n+]2ccsc12 | 17% (inactive) | 27% (inactive) | 25% (inactive) | 25% (inactive) | 69% (inactive) |
| Cc1cc(O)c(C(C)C)cc1SC#N | -3% (inactive) | -13% (inactive) | 54% (inactive) | 40% (inactive) | 99% (active) |
| O=C1c2ccccc2N2OC3(N4CCCC4)CCCCC3C12c1ccccc1 (stereo not given) | -18% (inactive) | -7% (inactive) | -24% (inactive) | -13% (inactive) | 98% (active) |
